Source: PubChem BioAssay (National Center for Advancing Translational Sciences (NCATS))
Cruzain Triton = cruzain (T. cruzi) inhibition with detergent. P25779. purified cruzain, Z-FR-AMC fluorescence, 0.01% Triton. Potency, µM, without a hit: max response, negative = inhibition, most hits filed as inhibitors. actives 0.43% (n = 200,000);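 further: plate controls were neutral wells for no effect and buffer without enzyme for full effect; nearly all actives have a fitted effect of over 40% in size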
Target sequence (P25779 123-467 limits assumed): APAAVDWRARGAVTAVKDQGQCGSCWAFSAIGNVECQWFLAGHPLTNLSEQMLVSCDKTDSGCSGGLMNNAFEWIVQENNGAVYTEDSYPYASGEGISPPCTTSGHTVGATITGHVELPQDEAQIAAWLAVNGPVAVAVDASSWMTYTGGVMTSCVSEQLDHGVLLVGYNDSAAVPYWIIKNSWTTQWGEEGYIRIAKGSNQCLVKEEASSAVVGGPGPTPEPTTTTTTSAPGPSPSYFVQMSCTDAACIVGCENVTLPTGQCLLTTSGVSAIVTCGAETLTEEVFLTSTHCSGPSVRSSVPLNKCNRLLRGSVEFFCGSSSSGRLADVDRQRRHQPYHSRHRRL
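Cysteine protease activity tested under reducing, mildly acidic conditions (100 mM sodium acetate pH 5.5, 5 mM DTT) plus 0.01% Triton X-100. Cruzain 1.5 nM; substrate Z-FR-AMC 2 uM; 15 min compound preincubation at room temperature.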
Cruzain inh noDet = cruzain (T. cruzi) inhibition without detergent; Potency, µM, inactives show max response, negative = inhibition, most hits filed as inhibitors; purified cruzain, Z-FR-AMC fluorescence, no detergent; AID 1476; actives 2.3% (n = 200,000);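 further: plate controls were enzyme without inhibitor for no effect and buffer without enzyme for full effect; nearly all actives have a fitted effect of over 40% in size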
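Detergent-free condition (0.00005% Triton X-100) in acetate buffer pH 5.5 with DTT. 1.5 nM enzyme and compound were pre-mixed 15 min, then 2 uM Z-FR-AMC substrate added; reaction progress from fluorescence change between first and third reads (60 s).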
* hit, by the source's call; ? = inconclusive; ! = not active in a repeat. A selection: hits, their analogues and other compounds. The true share with any hit is near 2.5%. The call rests on the fitted dose curve; in most records, active means well fitted curve in the direction sought with a large enough effect; inconclusive means small, poorly fitted or top-dose-only effect, or another doubt; inactive means no such curve, though single readings can be large; an effect the other way counts as inactive or inconclusive. Potency means the concentration at half of the fitted maximal effect.

SMILES	Cruzain Triton	Cruzain inh noDet
CCOc1ccc(C(=O)c2cn(Cc3ccc(Cl)cc3)c3cc(OC)c(OC)cc3c2=O)cc1	4.3%	-3.1%
CCOc1ccccc1NC(=O)CN1C(=O)CC(c2ccco2)Sc2ccccc21 (centres undefined)	-9.7%	-16.1%
Nc1nc2sc3c(c2c(=O)s1)CCCC3	-11.3%	-1.0%
Cc1ccc(O)c(C(=O)c2cc(C(=O)NCc3ccccc3)c(=O)n(Cc3ccccc3)c2)c1	-3.4%	?
CCOc1cccc(C(=O)Nc2ccc(-c3nc4ncccc4o3)cc2C)c1	-6.7%	?
COc1ccc(S(=O)(=O)c2c(Nc3ccc(C)cc3C)sc(C(=O)c3ccc(F)cc3)c2N)cc1	-1.0%	5.01µM*
COc1ccc(C2CC(=O)N(CC(=O)Nc3cc(C)ccc3C)c3ccccc3S2)cc1 (centres undefined)	-1.0%	1.6%
CCOc1ccc(/C=C/c2nc(C#N)c(NCCCN(C)C)o2)cc1	-16.0%	?
CCOC(=O)c1cc2c(=O)n3cccc(C)c3nc2n(Cc2ccco2)c1=NC(=O)c1cccnc1	-8.9%	?
O=C(Nc1cc(-c2ccccc2F)nn1-c1ccccc1)c1ccccc1Br	-0.5%	31.6µM*
Cc1cc2oc(=O)cc(CN3CCN(C/C=C/c4ccccc4)CC3)c2cc1O	-0.8%	-20.8%
COc1cc(C2C=C(C34CC5CC(CC(C5)C3)C4)NC(=S)N2)cc(OC)c1OC (centres undefined)	1.2%	?
CC1CC1C(=O)OCc1cc(=O)n2cc(Br)ccc2n1 (centres undefined)	0.8%	-3.1%
COc1ccc(C(C(=O)NC2CCCC2)N(C(=O)c2snc(-c3ccc(F)cc3)c2N)c2ccc(OC)cc2)cc1 (centres undefined)	1.7%	25.1µM*
Oc1c(C(c2ccccc2F)N2CCN(Cc3ccccc3)CC2)sc2nc(-c3ccco3)nn12 (centres undefined)	-5.5%	4.1%
O=C(Cn1c(=O)c2cccn2c2ccccc21)NCCc1ccccc1	-4.7%	15.8µM*
Cc1ccccc1NC(=O)CSc1nc2c(oc3ccccc32)c(=O)n1-c1ccccc1F	-2.9%	-29.6%
CSc1nc(C)cc(Nc2c(C)cc(C)cc2C)n1	-5.8%	-12.1%
CCN(CC)CCSc1nnc2c3cc(F)ccc3n(C)c2n1	15.8µM*	12.6µM*
CN(C)c1ccc(/C=C2\SC(=S)N(Nc3ncc(C(F)(F)F)cc3Cl)C2=O)cc1	-9.3%	12.6µM*
CCOC(=O)c1sc(NC(=O)c2cc3nc(-c4ccc(Br)cc4)cc(C(F)(F)F)n3n2)c(C(=O)OCC)c1C	4.1%	-5.1%
COc1ccccc1C(=O)NCC(c1ccc(N(C)C)cc1)N1CCc2ccccc21 (centres undefined)	-11.2%	?
COCCNC(=O)CCn1c(=O)c2cc(OC)c(OC)cc2n(CC(=O)Nc2ccc(Cl)cc2F)c1=O	-0.4%	7.9%
C[C@@H]1C(c2ccc(F)cc2)=NN(c2ccccc2)[C@H]1C(=O)N1CCOC1=O	-12.3%	-4.2%
CCOC(=O)c1cc(-c2ccc(C)cc2)nn1Cc1ccccc1	-7.8%	-3.2%
SMILES	Cruzain Triton	Cruzain inh noDet
O=C(Cn1ncn2nc(-c3cccs3)cc2c1=O)NCc1ccccc1Cl	-1.5%	-5.4%
COc1ccc(N2CCC(CNC(=O)Nc3cccc(OC)c3)C2)cc1 (centres undefined)	0.3%	?
Cc1cc(OCC(=O)Nc2ccc(N3CCN(C(=O)c4ccco4)CC3)cc2)cc(C)c1Cl	-0.3%	0.8%
O=C(Nc1ccc(-c2nc3ccccc3o2)c(O)c1)c1ccccc1	2.5%	-7.0%
N#Cc1c(NC(=O)CSc2ncnc3sccc23)oc(-c2ccco2)c1-c1ccco1	-11.6%	25.1µM*
N=C(N)SCc1nc2ccccc2c(=O)n1-c1ccccc1	-3.0%	25.1µM*!
CCN(CC)c1ccc2cc(-c3nc(-c4ccc(OC)cc4)cs3)c(=O)oc2c1	-5.7%	10µM*
Nc1ccc(C(=O)OCC(=O)N2CCc3ccccc3C2)cc1[N+](=O)[O-]	-11.6%	31.6µM*
O=C(NC(=S)Nc1cc(Cl)ccc1N1CCOCC1)c1ccc(-c2cccc(Cl)c2)o1	4.6%	7.94µM*
COC(=O)c1ccc(Cn2c(SCc3cccc(C)c3)nc3ccncc32)cc1	-8.9%	?
O=C(Cn1cnc2ccccc2c1=O)Nc1ccc2c(c1)CCC2	-2.2%	3.2%
Cn1nc(-c2ccccc2)c(COC(=O)c2cccc(Cl)c2)c1S(=O)(=O)c1ccccc1	2.0%	25.1µM*
Cc1ccccc1-c1nc(CS(=O)(=O)CC(=O)NCc2cccc(Cl)c2)c(C)o1	-8.9%	-6.1%
CS(=O)(=O)c1ccc2nc(NC(=O)Nc3cccc(Cl)c3)sc2c1	-2.5%	?
CCc1ccc(N2C(=O)CC(c3cc(OC)ccc3OC)C3=C2COC3=O)cc1 (centres undefined)	-2.3%	-16.8%
O=C(COC(=O)CCc1nc2ccccc2s1)Nc1ncc(Cl)cc1Cl	-5.6%	-7.9%
C[C@H](NC(=O)c1ccccc1Cl)C(=O)OC(C(=O)Nc1cc(C(F)(F)F)ccc1Cl)c1ccccc1 (some centres undefined)	?	-29.6%
COc1cccc(Cn2c(=O)c(-c3cccs3)nc3cnc(N4CCNCC4)nc32)c1	-10.9%	?
